{"source": "PubChem BioAssay AID2314", "about": "(National Center for Advancing Translational Sciences (NCATS), 2010)", "note": "Hit rate of the full screen: of about 300,000 compounds, about 37,000 (12%) were called active. Many of the other results were omitted from the sample, so actives are more common in it than they were. Values without a mark were called inactive. No stated cut-off is given here; in the data, active means max response mostly above about 13% (no sharp cut-off); inactive means mostly below about 14%.", "data": [{"assay": "Cycloheximide Counterscreen for Small Molecule Inhibitors of Shiga Toxin; further: read at 38.3 µM for the half of the compounds with a filed dose; 0% is about no effect", "conditions": "cell reporter, cycloheximide protein synthesis inhibition counterscreen; stronger effect = higher value", "values": [{"smiles": "Cc1nc2nc(C)c(NS(=O)(=O)c3ccc(C(C)(C)C)cc3)c(=O)n2[nH]1", "max response": "1.21%"}, {"smiles": "O=C1c2ccccc2C(=O)N1CCOc1ccc(F)cc1", "max response": "34.9% (active)"}, {"smiles": "O=C1NC(c2cccc(Cl)c2)Nc2ccccc21", "note": "(configuration not stated)", "max response": "16% (active)"}, {"smiles": "O=C(Nc1ccccc1)OCc1cc(-c2ccc(Cl)cc2)on1", "max response": "-2.77%"}, {"smiles": "Cc1ccc(S(=O)(=O)/N=C(/Nc2ccccn2)c2ccc(Cl)cc2)cc1", "max response": "18.6% (active)"}, {"smiles": "O=C(NCc1cn2ccsc2n1)Nc1cccc(Cl)c1", "max response": "-2.26%"}, {"smiles": "O=C(C1CCCN(S(=O)(=O)c2ccccc2)C1)N1CCN(c2ccc(F)cc2)CC1", "note": "(configuration not stated)", "max response": "8%"}, {"smiles": "CN(C(=O)c1ccno1)c1nnc(-c2cccnc2)s1", "max response": "7.05%"}, {"smiles": "COc1ccccc1Oc1ccc(S(=O)(=O)Nc2cccnc2)cc1", "max response": "-1.76%"}, {"smiles": "CCN1CCN(C(=O)C2CCCN(S(=O)(=O)c3ccc(OC)c(OC)c3)C2)CC1", "note": "(configuration not stated)", "max response": "-4.36%"}, {"smiles": "COc1ccc(CCNC(=O)CN(C)S(=O)(=O)c2ccc3nc(C)sc3c2)cc1OC", "max response": "-1.23%"}, {"smiles": "Cc1ccc(-c2cccc([C@H]3[C@@H]4C=CC[C@@H](C)[C@@H]4C(=O)N3Cc3ccccc3)c2)cc1", "max response": "2.34%"}, {"smiles": "NC(=O)c1ccsc1NC(=O)c1ccco1", "max response": "12.2%"}, {"smiles": "Cc1cccc(NC(=O)C(C)N2C(=O)C3C4CC(C(Br)C4Br)C3C2=O)c1", "note": "(configuration not stated)", "max response": "-1.4%"}, {"smiles": "O=C(CSc1nnnn1-c1ccc(O)cc1)N1N=C(c2ccc3ccccc3c2)CC1c1ccccc1", "note": "(configuration not stated)", "max response": "6%"}, {"smiles": "Cc1ccc(N2C(=O)C3CC3C2=O)cc1", "note": "(configuration not stated)", "max response": "-6.06%"}, {"smiles": "CC(Oc1ccc(Br)cc1Br)C(=O)NC1CCCC1", "note": "(configuration not stated)", "max response": "-1.67%"}, {"smiles": "COC(=O)c1ccc(NC(=O)c2cc3c(CO)cnc(C)c3oc2=Nc2cccc(C(N)=O)c2)cc1", "max response": "-3.69%"}, {"smiles": "CC(C)CC(=O)NC(=S)NNC(=O)c1cccc([N+](=O)[O-])c1", "max response": "4.5%"}, {"smiles": "CCCn1c(C(O)c2cc(OC)ccc2OC)nc2ccccc21", "note": "(configuration not stated)", "max response": "-2.36%"}, {"smiles": "CS(=O)(=O)c1ccc2nnn(OCC(=O)Nc3cccc(C#N)c3)c2c1", "max response": "-3.01%"}, {"smiles": "CCOC(=O)c1cc(S(=O)(=O)NCCc2ccc(OC)c(OC)c2)cn1C", "max response": "-2.67%"}, {"smiles": "O=C(N/N=C/c1cc(Cl)cc([N+](=O)[O-])c1O)C(O)(c1ccccc1)c1ccccc1", "max response": "-1.36%"}, {"smiles": "CC(C)(C)[C@H]1C=C(C(=O)NCc2ccccc2)O[C@@H](OCc2ccc(CO)cc2)C1", "max response": "-1.33%"}, {"smiles": "CN(C)c1ccc(Nc2c3c4c(cccc4n(C)c2=O)C(=O)c2ccccc2-3)cc1", "max response": "3.88%"}, {"smiles": "CCCNC(=O)N1CCC(c2ccc3c(c2)OCO3)CC1", "max response": "-1.8%"}, {"smiles": "Cn1nccc1NS(=O)(=O)c1ccc(F)cc1", "max response": "162% (active)"}, {"smiles": "COC(=O)c1ccc(Nc2ncnc3sccc23)cc1", "max response": "39.2% (active)"}, {"smiles": "O=C(O)CS/C(=C\\c1ccc(F)cc1)c1nc2ccccc2s1", "max response": "37.2% (active)"}, {"smiles": "CC1(C)COC(c2cccn2Cc2ccccc2Cl)=N1", "max response": "2.16%"}, {"smiles": "COc1ccc(Cl)cc1NC(=O)CN(C)Cc1ccc(OC)c(OC)c1", "max response": "10.8% (active)"}, {"smiles": "C/C(=N\\NC(N)=S)c1cccnc1", "max response": "-2.63%"}]}]}
